Laboratory results published in PubChem BioAssay (NCATS).
Inconclusive results are not listed. Activity calls are given as the source filed them. Calls follow the shape of the dose curve; as a rule, active = well fitted cell-killing curve with a large enough effect; inconclusive = small, poorly fitted or top-dose-only effect, or effect the other way; inactive = flat fitted curve, though single readings scatter.

What was measured:
Assay in all cases: Primary qHTS to identify gynecologic anti-cancer compounds using libraries of approved drugs and bioactive compounds (AID 1345084); also: nearly all actives have a fitted effect of over 55% in size
[1] = system: CAOV3; conditions: Gynecologic cancer cell panel viability, ATPlite luminescence, 48 h; series mostly up to 57.5 µM
Method in brief: (§1)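 Cell viability after 48 h drug treatment, ATPlite luminescence readout; five doses.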

[2] = system: CASKI; conditions: Gynecologic cancer cell panel viability, ATPlite luminescence, 48 h; series mostly up to 57.5 µM
Method in brief: as §1

[3] = system: Es-2; conditions: Gynecologic cancer cell panel viability, ATPlite luminescence, 48 h; series mostly up to 57.5 µM
Method in brief: as §1

[4] = system: HeLa; conditions: Gynecologic cancer cell panel viability, ATPlite luminescence, 48 h; series mostly up to 57.5 µM
Method in brief: as §1

[5] = system: Hek293T; conditions: Gynecologic cancer cell panel viability, ATPlite luminescence, 48 h, control line for the selectivity index; series mostly up to 57.5 µM
Method in brief: as §1

[6] = system: JEG-3; conditions: Gynecologic cancer cell panel viability, ATPlite luminescence, 48 h; series mostly up to 57.5 µM
Method in brief: as §1

[7] = system: OV90; conditions: Gynecologic cancer cell panel viability, ATPlite luminescence, 48 h; series mostly up to 57.5 µM
Method in brief: as §1

[8] = system: PA-1; conditions: Gynecologic cancer cell panel viability, ATPlite luminescence, 48 h; series mostly up to 57.5 µM
Method in brief: as §1

[9] = system: SKOV3; conditions: Gynecologic cancer cell panel viability, ATPlite luminescence, 48 h; series mostly up to 57.5 µM
Method in brief: as §1

[10] = system: Tov-21-G; conditions: Gynecologic cancer cell panel viability, ATPlite luminescence, 48 h; series mostly up to 57.5 µM
Method in brief: as §1

[11] = system: Tov112D; conditions: Gynecologic cancer cell panel viability, ATPlite luminescence, 48 h; series mostly up to 57.5 µM
Method in brief: as §1
% is scaled to controls: 0 for no effect and ±100 for the full control effect.

CC(=O)OCC(=O)O[C@@H]1[C@H]2[C@@H](OC(=O)c3ccccc3)[C@@H](C)C[C@]2(O)[C@H](OC(C)=O)C2(C)[C@H]3CC(C)(C)C(=O)[C@@H]3CC1(OC(C)=O)[C@@H]2OC(C)=O (some centres not stated)
inactive: Potency [1] | Potency [2] | Potency [3] | Potency [4] | Potency [5] | Potency [6] | Potency [7] | Potency [8] | Potency [9] | Potency [10] | Potency [11]

C=C(C(=O)O)C1CCC(C)C2CCC(=O)OC2(C)C1 (configuration not stated)
inactive: Potency [1] | Potency [2] | Potency [3] | Potency [4] | Potency [5] | Potency [6] | Potency [7] | Potency [8] | Potency [9] | Potency [10] | Potency [11]

CC1(C)CCC2(C(=O)OC3OC(COC4OC(CO)C(O)C(O)C4O)C(O)C(O)C3O)CCC3(C)C(=CCC4C5(C)CCC(O)C(C)(C(=O)O)C5CCC43C)C2C1O (configuration not stated)
inactive: activity change, negative = cytotoxicity [1] 3.42% [at 11.6 µM] | activity change, negative = cytotoxicity [2] 3.04% [at 11.6 µM] | activity change, negative = cytotoxicity [3] 4.39% [at 11.6 µM] | activity change, negative = cytotoxicity [4] -15.3% [at 11.6 µM] | activity change, negative = cytotoxicity [5] 4.46% [at 11.6 µM] | activity change, negative = cytotoxicity [6] -2.36% [at 11.6 µM] | activity change, negative = cytotoxicity [7] 0.278% [at 11.6 µM] | activity change, negative = cytotoxicity [8] -2.93% [at 11.6 µM] | activity change, negative = cytotoxicity [9] 21% [at 11.6 µM] | activity change, negative = cytotoxicity [10] 0.669% [at 11.6 µM] | activity change, negative = cytotoxicity [11] -1.2% [at 11.6 µM]

CC12CC34C=CC(=O)C(C)(CCC(=O)O)C3C(CC1C4)O2 (configuration not stated)
inactive: Potency [1] | Potency [2] | Potency [3] | Potency [4] | Potency [5] | Potency [6] | Potency [7] | Potency [8] | Potency [9] | Potency [10] | Potency [11]

N[C@H]1C[C@H]1c1ccc(-c2cccc(O)c2)cc1
inactive: Potency [1] | Potency [2] | Potency [3] | Potency [4] | Potency [5] | Potency [6] | Potency [7] | Potency [8] | Potency [9] | Potency [10] | Potency [11]

COc1cc2c(cc1O)C1(Cc3ccc4c(c3C1=O)OCO4)N(C)CC2 (configuration not stated)
inactive: Potency [1] | Potency [2] | Potency [3] | Potency [4] | Potency [5] | Potency [6] | Potency [7] | Potency [8] | Potency [9] | Potency [10] | Potency [11]

CC(CCC1C(C(=O)O)=CC(=O)CC1(C)C)O[C@@H]1O[C@H](CO)[C@@H](O)[C@H](O)[C@H]1O (some centres not stated)
inactive: Potency [1] | Potency [2] | Potency [3] | Potency [4] | Potency [5] | Potency [6] | Potency [7] | Potency [8] | Potency [9] | Potency [10] | Potency [11]

CC1(C)C(=O)N2c3ccccc3[C@]3(CC(n4cnc5ccccc5c4=O)C(=O)O3)[C@H]2N1O (some centres not stated)
inactive: Potency [1] | Potency [2] | Potency [3] | Potency [4] | Potency [5] | Potency [6] | Potency [7] | Potency [8] | Potency [9] | Potency [10] | Potency [11]

CC(=O)OCCC(C)CCC1C(C)(O)CCC2C(C)(C)CCCC21C (configuration not stated)
inactive: Potency [1] | Potency [2] | Potency [3] | Potency [4] | Potency [5] | Potency [6] | Potency [7] | Potency [8] | Potency [9] | Potency [10] | Potency [11]

CCS(=O)(=O)N1CCC([C@@H](C)n2c(C)c(C(=O)NCc3c(OC)cc(C)[nH]c3=O)c3ccccc32)CC1
inactive: Potency [1] | Potency [2] | Potency [3] | Potency [4] | Potency [5] | Potency [6] | Potency [7] | Potency [8] | Potency [9] | Potency [10] | Potency [11]

C/C=C1/[C@H](O[C@@H]2O[C@H](CO)[C@@H](O)[C@H](O)[C@H]2O)OC=C(C(=O)OC)[C@H]1CC(=O)O[C@@H]1O[C@H](CO)[C@@H](O)[C@H](O)[C@H]1O
inactive: Potency [1] | Potency [2] | Potency [3] | Potency [4] | Potency [5] | Potency [6] | Potency [7] | Potency [8] | Potency [9] | Potency [10] | Potency [11]

CC(C)=CCCC1(C)Oc2cc3c(c4c2C2C(O4)C(C)(O)CCC21)CN(C(CCC(=O)O)C(=O)O)C3=O (configuration not stated)
inactive: Potency [1] | Potency [2] | Potency [3] | Potency [4] | Potency [5] | Potency [6] | Potency [7] | Potency [8] | Potency [9] | Potency [10] | Potency [11]

Cn1c(=O)c2nc(/C=C/c3cccc(Cl)c3)n(C)c2n(C)c1=O
inactive: Potency [1] | Potency [2] | Potency [3] | Potency [4] | Potency [5] | Potency [6] | Potency [7] | Potency [8] | Potency [9] | Potency [10] | Potency [11]

CC1(C)CC[C@]2(C(=O)O[C@@H]3O[C@H](CO)[C@@H](O)[C@H](O)[C@H]3O)CC[C@]3(C)C(=CCC4[C@@]5(C)C[C@@H](O)[C@H](O)[C@@](C)(CO)C5CC[C@]43C)C2C1 (some centres not stated)
inactive: Potency [1] | Potency [2] | Potency [3] | Potency [4] | Potency [5] | Potency [6] | Potency [7] | Potency [8] | Potency [9] | Potency [10] | Potency [11]

NC1CCC(N[C@@H]2C[C@H]2c2ccccc2)CC1 (some centres not stated)
inactive: Potency [1] | Potency [2] | Potency [3] | Potency [4] | Potency [5] | Potency [6] | Potency [7] | Potency [8] | Potency [9] | Potency [10] | Potency [11]

CC(/C=C/C1(O)C(C)(C)CC(O)CC1(C)O)OC1OC(CO)C(O)C(O)C1O (configuration not stated)
inactive: Potency [1] | Potency [2] | Potency [3] | Potency [4] | Potency [5] | Potency [6] | Potency [7] | Potency [8] | Potency [9] | Potency [10] | Potency [11]

Cc1nn(C)c(COc2ccc(N3CCN(S(=O)(=O)N(C)C)CC3)cc2)c1-c1cccc2c(CCCOc3cccc4ccccc34)c(C(=O)O)n(CCN3CCOCC3)c12
inactive: Potency [1] | Potency [2] | Potency [3] | Potency [4] | Potency [5] | Potency [6] | Potency [7] | Potency [8] | Potency [9] | Potency [10] | Potency [11]

C[C@@H]1O[C@@H](O[C@H]2[C@H](OC(C#N)c3ccc(O)cc3)O[C@H](CO)[C@@H](O)[C@@H]2O)[C@H](O)[C@H](O)[C@H]1O (some centres not stated)
inactive: Potency [1] | Potency [2] | Potency [3] | Potency [4] | Potency [5] | Potency [6] | Potency [7] | Potency [8] | Potency [9] | Potency [10] | Potency [11]

CC(C#N)C(C)O[C@@H]1O[C@H](CO)[C@@H](O)[C@H](O)[C@H]1O (some centres not stated)
inactive: Potency [1] | Potency [2] | Potency [3] | Potency [4] | Potency [5] | Potency [6] | Potency [7] | Potency [8] | Potency [9] | Potency [10] | Potency [11]

CC(C)CNC(=O)/C=C/CCCCc1ccc2c(c1)OCO2
inactive: Potency [1] | Potency [2] | Potency [3] | Potency [4] | Potency [5] | Potency [6] | Potency [7] | Potency [8] | Potency [9] | Potency [10] | Potency [11]

COC1CC(=O)CCC(C)OC(=O)CC1O (configuration not stated)
inactive: Potency [1] | Potency [2] | Potency [3] | Potency [4] | Potency [5] | Potency [6] | Potency [7] | Potency [8] | Potency [9] | Potency [10] | Potency [11]

CC1(C)CCC(C)(C)c2cc([C@@H](O)C(=O)Nc3ccc(C(=O)O)cc3F)ccc21
inactive: Potency [1] | Potency [2] | Potency [3] | Potency [4] | Potency [5] | Potency [6] | Potency [7] | Potency [8] | Potency [9] | Potency [10] | Potency [11]

CC1=CCC2C(C)(CO)CCCC2(CO)C1CO (configuration not stated)
inactive: Potency [1] | Potency [2] | Potency [3] | Potency [4] | Potency [5] | Potency [6] | Potency [7] | Potency [8] | Potency [9] | Potency [10] | Potency [11]

O=C(/C=C/c1ccc(O)cc1)OC[C@]12O[C@H]1[C@@H](O)[C@@H]1C=CO[C@@H](O[C@@H]3O[C@H](CO)[C@@H](O)[C@H](O)[C@H]3O)[C@@H]12
inactive: Potency [1] | Potency [2] | Potency [3] | Potency [4] | Potency [5] | Potency [6] | Potency [7] | Potency [8] | Potency [9] | Potency [10] | Potency [11]

C=C[C@H]1[C@H](O[C@@H]2O[C@H](CO)[C@@H](O)[C@H](O)[C@H]2O)OC=C(C(=O)OC)[C@H]1C[C@@H]1N[C@H](C(=O)O)Cc2c1[nH]c1ccccc21
inactive: Potency [1] | Potency [2] | Potency [3] | Potency [4] | Potency [5] | Potency [6] | Potency [7] | Potency [8] | Potency [9] | Potency [10] | Potency [11]

CC(C)(O)c1ccc2c(c1)C(O)CC1C(C)(C(=O)O)CCCC21C (configuration not stated)
inactive: Potency [1] | Potency [2] | Potency [3] | Potency [4] | Potency [5] | Potency [6] | Potency [7] | Potency [8] | Potency [9] | Potency [10] | Potency [11]

COC1=CC(=O)C[C@@H](C)[C@]12Oc1cc(OC)cc(OC)c1C2=O
inactive: Potency [1] | Potency [2] | Potency [3] | Potency [4] | Potency [5] | Potency [6] | Potency [7] | Potency [8] | Potency [9] | Potency [10] | Potency [11]

Cc1cccc(-c2[nH]c(CNc3ccccc3F)nc2-c2ccc3ncnn3c2)n1
inactive: Potency [1] | Potency [2] | Potency [3] | Potency [4] | Potency [5] | Potency [6] | Potency [7] | Potency [8] | Potency [9] | Potency [10] | Potency [11]

CO/N=C(/C(=O)N[C@@H]1C(=O)N2C(C(=O)O)=C(CSC(=O)c3ccco3)CS[C@H]12)c1csc(N)n1
inactive: Potency [1] | Potency [2] | Potency [3] | Potency [4] | Potency [5] | Potency [6] | Potency [7] | Potency [8] | Potency [9] | Potency [10] | Potency [11]

CN1C(=O)c2ccccc2-n2c(nc3ccccc3c2=O)/C1=C/c1ccccc1
inactive: Potency [1] | Potency [2] | Potency [3] | Potency [4] | Potency [5] | Potency [6] | Potency [7] | Potency [8] | Potency [9] | Potency [10] | Potency [11]

CCOc1nc2cccc(C(=O)OCc3oc(=O)oc3C)c2n1Cc1ccc(-c2ccccc2-c2noc(O)n2)cc1
inactive: Potency [1] | Potency [2] | Potency [3] | Potency [4] | Potency [5] | Potency [6] | Potency [7] | Potency [8] | Potency [9] | Potency [10] | Potency [11]

COC(=O)C1=CO[C@@H](O[C@@H]2O[C@H](CO)[C@@H](O)[C@H](O)[C@H]2O)[C@@H]2[C@@](C)(O)[C@@H](O)C[C@]12O
inactive: Potency [1] | Potency [2] | Potency [3] | Potency [4] | Potency [5] | Potency [6] | Potency [7] | Potency [8] | Potency [9] | Potency [10] | Potency [11]
